Screens as filed in PubChem.
RGS4 inh: Inhibitors of Regulator of G Protein Signaling (RGS) 4: qHTS | Regulator of G-protein signaling 4 (Homo sapiens), P49798 | Transcreener GDP fluorescence polarization, RGS4-accelerated GTP hydrolysis | Potency, µM (highest dose often 114 µM), most hits filed as inhibitors | hit rate 0.039% among 390,000 | AID 504845, 2011; active = well fitted inhibition curve with a large enough effect; also: nearly all actives have a fitted effect of over 75% in size
Target sequence (P49798 whole entry, looked up): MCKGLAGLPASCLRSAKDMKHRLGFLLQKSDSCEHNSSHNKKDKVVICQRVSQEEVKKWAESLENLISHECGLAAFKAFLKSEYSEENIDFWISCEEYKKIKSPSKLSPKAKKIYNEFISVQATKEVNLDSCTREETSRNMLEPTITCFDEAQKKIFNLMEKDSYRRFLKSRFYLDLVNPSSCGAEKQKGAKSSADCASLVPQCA
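MLSMR compounds (23 nl, pin-transferred) preincubated 10 min at room temperature with a 500nM (2x) first reagent, then RGS4 at 900nM (2x) plus Transcreener GDP mix added; fluorescence polarization (620/688 nm) read before and after 90 min at 30 °C.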
LDHA inh: qHTS assay for inhibitors of human lactate dehydrogenase; AID 1347041, 2019; L-lactate dehydrogenase A chain (Homo sapiens), P00338; activity change, % (values are at about 110 or 230 µM); hit rate 0.15% among 480,000; purified LDHA, NADH/diaphorase-resazurin fluorescence; hits give low values; in the data active = activity change below about -30%
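Remaining NADH was detected by diaphorase (0.133 mg/mL) converting 37 µM resazurin to fluorescent resorufin, read at 0 and 20 minutes. The preceding 5-minute room-temperature reaction used 2 nM LDHA, 0.2 mM sodium pyruvate and 0.06 mM NADH at pH 7.4.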
D3 ag: qHTS of D3 Dopamine Receptor Agonist: qHTS; D3R DiscoveRx beta-arrestin cells, luminescence, 90 min; max activation, %; hit rate 0.58% among 410,000; in the data active = max activation above about 30%
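Agonist-mode cell screen: cells plated at 1500/well and incubated overnight at 37 °C, then exposed to library compounds for 90 min at 37 °C. Detection reagent was added for 30–60 min at room temperature, and luminescence was read.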
Akt phos inh: HTS Assay for Inhibitors of Akt Phophorylation: Primary Screen. activity change, % for hits at 50 µM. Neuro2A IGF-stimulated pAkt S473 HTRF, 20 min; hits give low values. hit rate 0.32% among 360,000; in the data active = activity change below about -80%
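Neuro2A cells in DMEM with 0.5% FBS, overnight at 37 deg C, given compound at single 50 µM final, then IGF (6 nM final) for 20 min at 37 deg C. Lysed; phospho-Akt Ser473 by HTRF after 24 h, 665/615 ratio.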
DRD3 antagonist: qHTS of D3 Dopamine Receptor Antagonist: qHTS | max response, negative = inhibition, % | D3R cells, DiscoveRx beta-arrestin luminescence, antagonist mode; hits give low values | hit rate 2.5% among 360,000; in the data active = max response below about -50%
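Cells expressing the human receptor were seeded at 1500 cells/well, incubated overnight at 37 degrees C in 5% CO2, then exposed to library compounds with dopamine controls for 90 minutes at 37 degrees C before luminescent detection.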
PI4K2A block: qHTS for small molecular inhibitors of PI4K2A; purified PI4K2A, ADP-Glo luminescence, 1 h; hits give low values; activity change, negative = inhibition, % at 76.9 µM; hit rate 0.13% among 420,000; AID 1346378, 2018; in the data active = activity change below about -50%
Target sequence (Q9BTU6 whole entry, looked up): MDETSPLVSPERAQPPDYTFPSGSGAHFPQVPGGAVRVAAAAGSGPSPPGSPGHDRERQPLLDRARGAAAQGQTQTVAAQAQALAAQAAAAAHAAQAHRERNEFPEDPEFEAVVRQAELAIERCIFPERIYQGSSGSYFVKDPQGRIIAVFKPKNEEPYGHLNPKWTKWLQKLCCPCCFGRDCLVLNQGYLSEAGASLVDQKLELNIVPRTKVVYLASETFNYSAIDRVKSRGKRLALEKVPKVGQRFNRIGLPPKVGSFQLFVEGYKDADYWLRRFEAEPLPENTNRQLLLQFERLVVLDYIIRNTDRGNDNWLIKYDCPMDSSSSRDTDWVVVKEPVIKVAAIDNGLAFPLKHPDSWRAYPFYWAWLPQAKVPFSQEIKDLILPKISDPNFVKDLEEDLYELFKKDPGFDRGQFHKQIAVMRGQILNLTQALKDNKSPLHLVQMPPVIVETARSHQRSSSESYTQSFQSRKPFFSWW
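PI4K2A activity was measured by ADP-Glo luminescence: enzyme (4 ug/mL stock) and phosphatidylinositol (1.2 mM stock) in Tris pH 7.5/MgCl2/EGTA/Triton X-100 buffer were reacted with ATP (300 microM stock) for one hour at ambient temperature.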
A number is an active result; n = inactive; u = inconclusive; x = no result given; [ ] = another dose, or the depositor's remark. Hits are enriched below; roughly 2.8% of the tested compounds scored in any of these assays.

SMILES	RGS4 inh	LDHA inh	D3 ag	Akt phos inh	DRD3 antagonist	PI4K2A block
C/C(=C/c1oc2ccc(O)cc2c1[N+](=O)[O-])N(C)C	n[11.4 µM]	n	n	n	n	n
CC(C)NCCCCOc1ccc(Br)cc1Cl	n	n	n	n	-70.8	n
COc1ccccc1CNC(=O)C1CCC(=O)N(CCCN2CCCC2=O)C1 (stereo not drawn)	n	n	n	n	n	n
Cc1ccc(Oc2cc([N+](=O)[O-])cc3c2C(=O)Nc2ccccc2O3)cc1	n	n	49	n	n	n
Cc1ccc(S(=O)(=O)NC(CC(C)C)C(=O)NCC(c2ccco2)N2CCCCC2)cc1 (stereo not drawn)	n	n	n	n	-78.9	n
COc1ccccc1OCCCCN1CCC(C)CC1	n	n	n	n	u	n
O=C(CSc1ncnc2nc[nH]c12)NCCc1c[nH]c2ccc(Cl)cc12	x	n	x	x	x	x
COc1cccc(C(=O)/C(C#N)=C\c2ccc(OC(F)F)c(OC)c2)c1	x	n	x	x	x	x
CN(N)C(=S)Nc1ccc(F)cc1	n	n	37.1	n	n	n
O=C(NC(=S)N1CCCc2ccccc21)c1ccccc1	n	n	n	-114%	n	n
CC1(C)C2CC=C(/C=N/NC(=S)Nc3cccnc3)C1C2 (stereo not drawn)	n	n	n	n	n	n
Clc1ccc(C2CC(c3ccco3)n3ncnc3N2)cc1Cl (stereo not drawn)	n	n	n	n	-57.8	n
Cn1nc(-c2ccccc2F)c2cc(C(=O)N3CCN(c4ccc(F)cc4)CC3)sc21	n	n	n	x	x	n
C=C(C)COc1ccc(-c2[nH]ncc2Oc2cccc(OC)c2)c(O)c1	n	n	n	n	-56	n
O=C(CCN1CCN(c2ccccc2)CC1)Nc1nccs1	n	n	n	n	-64	n
Cc1[nH]n(-c2ccc([N+](=O)[O-])cc2)c(=O)c1C=NCCc1c[nH]c2ccccc12	n	n	37	n	n	n
CCOc1ccc(C(C)(C)C)cc1S(=O)(=O)n1nc(C)cc1C	n	n	n	n	-50.2	n
Cc1ccc(NC(=O)c2ccc(-n3cnc(NC(=O)C(C)C)c3)cc2)cc1C	x	n	x	x	x	x
Cc1cccc(NC(=O)Nc2ccc(Oc3c(F)c(F)c(F)c(F)c3F)cc2)c1	n	n	n	n	-117	n
S=c1[nH]nc(-c2cccnc2)n1/N=C/c1cccs1	n	n	n	n	-110.7	n
COc1ccccc1NC(=O)c1cccc(S(=O)(=O)N2CCOCC2)c1	n	n	n	n	-51.6	n
Cc1sc2nc(C3CC3)nc(SCC(=O)N3c4ccccc4CC3C)c2c1C (stereo not drawn)	n	n	42	n	n	n
C/C(=N\NC(=O)C(c1ccccc1)c1ccccc1)c1ccc(O)cc1	n	n	n	n	n	n
Cc1oc(-c2ccccc2)nc1C(=O)NCC(=O)Nc1ccccc1Br	x	n	x	x	x	x
CCOc1cc(CN2CCN(c3cccc(C(F)(F)F)c3)CC2)ccc1OC	n	n	n	n	-89	n
SMILES	RGS4 inh	LDHA inh	D3 ag	Akt phos inh	DRD3 antagonist	PI4K2A block
CCCC(CCC)C(N)=O	x	x	58	x	x	x
CCOP(=O)(c1ccccc1)c1nc(-c2ccc(F)cc2)oc1N1CCCCC1 (stereo not drawn)	n	n	n	-130.3%	n	n
Cc1ccccc1NC(=O)c1ccc(Nc2c([N+](=O)[O-])cc([N+](=O)[O-])c3ccccc23)cc1	n	n	n	n	-71	n
Cc1ccc(NS(=O)(=O)c2cccc(C(=O)NC3CCN(Cc4ccccc4)CC3)c2)cc1	n	n	n	n	u	n
O=C(COC(=O)c1cccs1)c1ccccc1	n	n	n	-127%	n	n
Nc1nccnc1C(=O)NCc1ccccn1	x	n	x	x	x	x
O=C(CSc1nc2ccccc2c(=O)n1CCCN1CCOCC1)c1ccc(F)c(F)c1	x	n	x	x	x	x
COc1cccc(CNc2ccc(N3CCOCC3)c(C(=O)O)c2)c1	x	n	x	x	x	x
CCCCCCCCC(=O)Nc1c(C)cccc1CC	x	n	x	x	x	x
CC(=O)N1N=C2c3ccccc3CCC2C1c1ccc(F)cc1 (stereo not drawn)	n	n	n	n	n	n
Cn1c(C(=O)NCCN2CCN(c3ccccc3F)CC2)cc2c(=O)n(C)c3ccccc3c21	n	n	n	n	n	n
CCOC(=O)c1sc(NCCNc2nc(C)c(C(=O)OCC)s2)nc1C	n	n	n	-112%	n	n
CCc1nc(Nc2ccc(N3CCN(C(C)=O)CC3)cc2)c2oc3ccccc3c2n1	n	n	n	n	u	n
O=C(Nc1cccnc1)c1cc(-c2cccs2)on1	n	n	n	n	-61	n
CCN(CC)c1ccc2cc(-c3nc(-c4ccc(OC)cc4)cs3)c(=O)oc2c1	n	n	33	n	n	n
CCCNC(=O)c1ccc(N2CCC3(CC2)CC(c2ccccc2)=NO3)c(NC(=O)c2ccccc2)c1	n	n	n	n	n	n
Cc1nc2ccccc2c(C)c1CC(=O)NC1CCCCCC1	x	n	x	x	x	x
CCc1ccccc1NC(=O)C1C(c2ccccc2)C1(Cl)Cl (stereo not drawn)	n	n	n	-107%	n	n
COc1cc(/C=C/c2ccc3cccc(O)c3n2)cc(OC)c1	x	n	x	x	x	x
COc1ccc(CCN2CC(C(=O)Nc3cccc(C(C)=O)c3)CC2=O)cc1OC (stereo not drawn)	n	n	n	n	-61	n
Cc1nc2c(C)cccn2c1/C(O)=C1\C(=O)C(=O)N(CCN2CCOCC2)C1c1ccccc1F (stereo not drawn)	x	n	x	x	x	x
Cc1c(S(=O)(=O)c2ccccc2)c(N)n(Cc2cccs2)c1C	x	n	x	x	x	x
COc1cc(C(=O)OCCCN2CCOCC2)ccc1O	n	n	n	n	n	n
CSc1ccc(CNC(=O)c2ccc(Nc3cc(-c4ccc(F)cc4)ncn3)cc2)cc1	x	n	x	x	x	x
O=C(NC(NC(=O)c1cccc(Cl)c1)c1ccccc1)c1cccc(Cl)c1	x	n	x	x	x	x
Cc1ccc(F)cc1NC(=O)c1c(-c2ccccc2)noc1C	n	n	n	n	-50.0	n
